Reference: PubChem BioAssay AID651640 (Broad Institute, 2012)
Hit rate of the full screen: of about 350,000 compounds, about 6,000 (1.7%) were called active. Roughly 5% stayed inconclusive and do not appear here. The entries come from a sample that favours actives as a whole. A number with no mark means an inactive call. Rule as the data show it: active = CPE inhibition above about 20% (passing the limit was not always enough); inconclusive = no clear call, values can overlap the other calls; tested in BHK-21 cells.

experiment: protection of cells from dengue 2 killing – plate reader, single concentration, primary screen (AID 651640); conditions: DENV2-infected cells, cytopathic effect rescue, at 9.99 µM, stronger effect = higher value;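 also: 0% = median of neutral control wells and 100% = median of positive control wells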

Compared with O=C(C[C@H]1CC[C@H]2[C@@H](COC[C@H](O)CN2CCC(F)(F)F)O1)N1CCC(Cc2ccccc2)CC1, O=C(C[C@@H]1CC[C@H]2[C@@H](COC[C@@H](O)CN2C(=O)Nc2ccc(F)cc2)O1)NCC1CC1 is lower in CPE inhibition: 0.858% for the first, -0.669% for the second.

Going from Cc1ccc2cc(C)c(N3CCN(c4ccc(F)cc4)CC3)nc2c1 to O=C(CN1CCN(c2ccccc2)CC1)Nc1ccc(F)cc1, the CPE inhibition falls from -3.88% to -6.81%.

Going from CCC(=O)Nc1ccc2c(c1)C(=O)N(C)[C@@H]1CC[C@H](CC(=O)NCCc3ccncc3)O[C@@H]1CO2 to CN1C(=O)c2cc(NC(=O)C3CCCC3)ccc2OC[C@H]2O[C@@H](CC(=O)NCCc3ccncc3)CC[C@H]21, the CPE inhibition rises from -5.57% to 5.23%.

Compared with C[C@@H]1CN([C@H](C)CO)S(=O)(=O)c2ccc(-c3ccc(C(=O)N(C)C)cc3)cc2O[C@@H]1CN(C)C(=O)Nc1ccccc1F, CCC(=O)N(C)C[C@@H]1Oc2cc(-c3ccc(OC)cc3)ccc2S(=O)(=O)N([C@@H](C)CO)C[C@H]1C is lower in CPE inhibition: 2.86% for the first, -4.79% for the second.

First: Cc1ccccc1S(=O)(=O)N1[C@@H](c2cccc(Cl)c2)C(C(=O)OC(C)(C)C)=CC[C@H]1c1ccc(Cl)cc1
Second: Cc1ccccc1S(=O)(=O)N1[C@@H](c2cccc(Cl)c2)C(C(=O)O)=CC[C@H]1c1ccc(Cl)cc1
The CPE inhibition of the first is lower: -8.63% for the first, 6.18% for the second.

Going from Cc1ccc(S(=O)(=O)N2[C@@H](c3ccccc3F)C(C(=O)O)=CC[C@H]2c2ccc(Cl)cc2)cc1 to CCOC(=O)C1=CC[C@@H](c2ccccc2)N(S(=O)(=O)c2ccc(C)cc2)[C@H]1c1cccc(OC)c1, the CPE inhibition rises from -10.7% to -3.53%.

Compared with O=C(C[C@H]1CC[C@@H](NC(=O)CC2CC2)[C@@H](CO)O1)NCc1ccccc1, O=C(C[C@@H]1C=C[C@@H](NC(=O)c2ccccc2)[C@H](CO)O1)NCCc1ccncc1 is lower in CPE inhibition: 3.95% for the first, -5.54% for the second.

Going from C[C@@H]1CN([C@H](C)CO)C(=O)c2cc(NC(=O)Nc3ccc(F)cc3)ccc2O[C@@H](C)CCCCO[C@@H]1CN(C)S(=O)(=O)c1cn(C)cn1 to C[C@@H]1CCCCO[C@H](CN(C)Cc2ccccc2)[C@H](C)CN([C@@H](C)CO)C(=O)c2cc(NC(=O)Nc3cccc4ccccc34)ccc2O1, the CPE inhibition falls from 2.14% to -25.3%.

Compared with C[C@H](CO)N1C[C@H](C)[C@H](CN(C)Cc2cncnc2)Oc2cc(-c3ccccc3F)ccc2S1(=O)=O, C[C@H](CO)N1C[C@H](C)[C@H](CN(C)C)Oc2cc(C#Cc3ccccc3F)ccc2S1(=O)=O is lower in CPE inhibition: -2.27% for the first, -8.31% for the second.

Compared with C[C@@H](NC(=O)C[C@H]1CC[C@H]2[C@@H](COC[C@@H](O)CN2C(=O)Nc2ccccc2)O1)c1ccccc1, C[C@@H](NC(=O)C[C@@H]1CC[C@H]2[C@@H](COC[C@@H](O)CN2C(=O)Nc2cccc(F)c2)O1)c1ccccc1 is higher in CPE inhibition: -9.46% for the first, 4.9% for the second.

Going from O=C(C[C@@H]1CC[C@H]2[C@@H](COC[C@H](O)CN2C(=O)Nc2ccc(Cl)cc2)O1)NCC1CC1 to CCCNC(=O)C[C@@H]1CC[C@H]2[C@@H](COC[C@H](O)CN2C(=O)Nc2ccc(Cl)c(Cl)c2)O1, the CPE inhibition falls from 6.37% to 2.89%.

Compared with CCNC(=O)C[C@H]1CC[C@@H]2[C@H](COC[C@H](O)CN2C(=O)Nc2c(C)noc2C)O1, COc1ccc(NC(=O)N2C[C@H](O)COC[C@H]3O[C@@H](CC(=O)NC4Cc5ccccc5C4)CC[C@@H]32)cc1 is lower in CPE inhibition: -1.85% for the first, -9.25% for the second.

Compared with COc1ccc2c3c(n(C)c2c1)[C@@H](CO)N(C)CC31CN(CC2CC2)C1, COc1ccc2c3c([nH]c2c1)[C@H](CO)N(C(=O)CN1CCOCC1)CC31CN(C(C)=O)C1 is higher in CPE inhibition: -0.913% for the first, 4.54% for the second.

Going from O=c1cc(-c2ccccc2)[nH]c2cc(F)ccc12 to Cc1ccc(-c2cc(=O)c3ccc(Cl)cc3[nH]2)cc1, the CPE inhibition rises from -7.41% to 0.541%.

Compared with CC(C)CC#Cc1ccc([C@H]2[C@@H](CO)N3C(=O)CN(C(=O)CN4CCOCC4)C[C@H]23)cc1, COc1ccc(C(=O)NCCCN2CCOCC2)cc1Br is higher in CPE inhibition: -8.34% for the first, 8.89% for the second.

First: CCN1CCN(CC(=O)c2cc(OC)c(OC)c(OC)c2)CC1
Second: CCCN(C)C[C@H]1Oc2ncc(-c3ccccc3OC)cc2C(=O)N([C@H](C)CO)C[C@@H]1C
The CPE inhibition of the first is lower: -1.76% for the first, 14.5% for the second.

Compared with CC(C)C[C@@H](COCc1ccc(Cl)cc1)N1CCN(C(=O)c2ccc(Cl)cc2Cl)CCC1=O, O=C(c1ccc(C(F)(F)F)cc1)N1CCC(=O)N([C@H](COCc2ccccc2)Cc2ccccc2)CC1 is higher in CPE inhibition: -4.03% for the first, -2.73% for the second.

Going from COCC(=O)N(C)C[C@H]1Oc2ncc(-c3ccc(C)cc3)cc2C(=O)N([C@@H](C)CO)C[C@@H]1C to CCC(=O)N(C)C[C@@H]1Oc2ncc(C3=CCCC3)cc2C(=O)N([C@H](C)CO)C[C@@H]1C, the CPE inhibition falls from 14.3% to -6.55%.

Compared with Cc1ccc(S(=O)(=O)N2C[C@]3(O)C[C@@H]4C(=O)N(c5ccccc5)C(=O)[C@@H]4C[C@]3(OC(=O)NC3CC3)C2)cc1, COC(=O)[C@H]1C[C@H](OC(=O)NCc2ccccc2)[C@@]2(O)CN(S(=O)(=O)c3ccc(C)cc3)CC2[C@H]1C(=O)OC (stereo partly specified) is higher in CPE inhibition: 0.334% for the first, 11.6% for the second.

Compared with C[C@H]1CN([C@@H](C)CO)C(=O)c2cccc(NC(=O)CCCCCC(=O)Nc3ccccc3N)c2O[C@@H]1CN(C)CC1CCCCC1, C[C@@H]1CN([C@@H](C)CO)C(=O)c2cccc(NC(=O)c3ccc(-c4nccs4)cc3)c2O[C@@H]1CN(C)S(=O)(=O)c1ccccc1 is lower in CPE inhibition: 1.77% for the first, -5.21% for the second.

Going from C[C@H]1CN([C@@H](C)CO)C(=O)c2cc(Br)cnc2O[C@@H]1CN(C)S(=O)(=O)c1ccc(F)cc1 to C[C@H]1CN([C@@H](C)CO)C(=O)c2cc(-c3ccccc3F)cnc2O[C@@H]1CN(C)C, the CPE inhibition falls from -4.52% to -7.94%.

Going from CCC(=O)N1CC2(CN(C(=O)Nc3ccccc3F)C2)c2c([nH]c3cc(OC)ccc23)[C@H]1CO to COc1cccc(S(=O)(=O)Nc2ccc3c(c2)C(=O)N(C)C[C@@H](OC)[C@@H](C)CN[C@@H](C)CO3)c1, the CPE inhibition falls from 10.3% to 2.43%.

Compared with CC(C)C#Cc1ccc2c(c1)O[C@@H](CN(C)C(=O)Nc1ccccc1)[C@H](C)CN([C@H](C)CO)S2(=O)=O, C[C@@H]1CN([C@@H](C)CO)C(=O)c2cc(C3=CCCC3)cnc2O[C@H]1CN(C)Cc1ccccc1F is higher in CPE inhibition: -2.16% for the first, 3.87% for the second.

Going from O=C(C[C@@H]1C[C@H]2c3cc(NS(=O)(=O)c4ccc(F)cc4)ccc3O[C@H]2[C@H](CO)O1)NC1CCCC1 to O=C(C[C@H]1C[C@H]2c3cc(NC(=O)Cc4ccncc4)ccc3O[C@H]2[C@@H](CO)O1)NCc1cccc(F)c1, the CPE inhibition rises from -5.59% to -1.57%.

Compared with C[C@H](CO)N1C[C@H](C)[C@H](CN(C)Cc2cccnc2)Oc2ncc(C3=CCCC3)cc2C1=O, C[C@@H]1CN([C@H](C)CO)C(=O)c2cc(C3=CCCC3)cnc2O[C@H]1CN(C)C is higher in CPE inhibition: -1.52% for the first, 0.588% for the second.

Work on C[C@@H]1CN([C@@H](C)CO)C(=O)c2cc(N(C)C)ccc2O[C@@H](C)CCCCO[C@@H]1CN(C)C(=O)CCC(F)(F)F yielded a CPE inhibition of 5.58%.

With CC(=O)c1c(N2CCN(c3ccc(F)cc3)CC2)nc(=S)n(-c2ccccc2)c1C the CPE inhibition was 46.2% (active).
With CN1C(=O)c2cc(NC(=O)C3CCCC3)ccc2OC[C@@H]2O[C@@H](CC(=O)NCCc3ccncc3)CC[C@@H]21 the CPE inhibition was 26.3% (active).
For Cc1ccc([C@@H]2CC=C(C(=O)O)[C@H](c3cccc(Cl)c3)N2S(=O)(=O)c2ccc(C)cc2)cc1, the CPE inhibition was 42.3% (active).
For Cc1ccc(S(=O)(=O)N2[C@@H](c3cccc(Cl)c3)C(C(=O)O)=CC[C@H]2c2ccc(Cl)c(Cl)c2)cc1, the CPE inhibition was 40% (active).
In the case of O=C(C[C@H]1CC[C@H]2[C@@H](COC[C@H](O)CN2C(=O)Nc2ccc(Cl)cc2)O1)NCC1CC1, the CPE inhibition is reported as 85.5% (active).
In the case of CCCNC(=O)C[C@H]1CC[C@H]2[C@@H](COC[C@H](O)CN2C(=O)Nc2c(C)noc2C)O1, the CPE inhibition is reported as 40.9% (active).
With C[C@@H](NC(=O)C[C@@H]1CC[C@@H]2[C@H](COC[C@@H](O)CN2C(=O)Nc2cccc(F)c2)O1)c1ccccc1 the CPE inhibition was 24.3% (active).
For Cc1ccc(-c2cc(=O)c3ccc(F)cc3[nH]2)cc1, the CPE inhibition was 25% (active).
For COc1cc(C(=O)OCCCN2CCOCC2)cc(OC)c1OC, the CPE inhibition was 49.2% (active).
With CC(C)CC(COCc1ccc(Cl)cc1)N1CCN(C(=O)c2ccc(C(F)(F)F)cc2)CCC1=O (stereo unspecified) the CPE inhibition was 49.9% (active).
In the case of Cc1ccc(S(=O)(=O)N2C[C@@H](C)[C@]3(C2)[C@H](O)[C@H](OC(=O)NCc2ccccc2)C[C@H]2C(=O)N(c4ccccc4)C(=O)[C@H]23)cc1, the CPE inhibition is reported as 31.2% (active).
In the case of C=C1C(=O)[C@]23C[C@H]1CCC2[C@@]1(C)C(C[C@@H]3O)[C@](C)(C(=O)O)CC[C@@H]1O (stereo partly specified), the CPE inhibition is reported as 74.8% (active).
For C[C@H](CO)N1C[C@H](C)[C@@H](CN(C)Cc2ccccn2)Oc2ncc(C3=CCCC3)cc2C1=O, the CPE inhibition was 49.6% (active).
In the case of C[C@H](CO)N1C[C@H](C)[C@H](CN(C)S(C)(=O)=O)Oc2ncc(C3=CCCC3)cc2C1=O, the CPE inhibition is reported as 32.1% (active).
For CCCN(C)C[C@@H]1Oc2ncc(-c3ccccc3F)cc2C(=O)N([C@@H](C)CO)C[C@@H]1C, the CPE inhibition was 38.8% (active).
